Columns and labels:
[1] = molecular target: T1, Ephrin type-A receptor 3 (Homo sapiens) (UniProt P29320); conditions: at 10 µM
T1 sequence (whole entry): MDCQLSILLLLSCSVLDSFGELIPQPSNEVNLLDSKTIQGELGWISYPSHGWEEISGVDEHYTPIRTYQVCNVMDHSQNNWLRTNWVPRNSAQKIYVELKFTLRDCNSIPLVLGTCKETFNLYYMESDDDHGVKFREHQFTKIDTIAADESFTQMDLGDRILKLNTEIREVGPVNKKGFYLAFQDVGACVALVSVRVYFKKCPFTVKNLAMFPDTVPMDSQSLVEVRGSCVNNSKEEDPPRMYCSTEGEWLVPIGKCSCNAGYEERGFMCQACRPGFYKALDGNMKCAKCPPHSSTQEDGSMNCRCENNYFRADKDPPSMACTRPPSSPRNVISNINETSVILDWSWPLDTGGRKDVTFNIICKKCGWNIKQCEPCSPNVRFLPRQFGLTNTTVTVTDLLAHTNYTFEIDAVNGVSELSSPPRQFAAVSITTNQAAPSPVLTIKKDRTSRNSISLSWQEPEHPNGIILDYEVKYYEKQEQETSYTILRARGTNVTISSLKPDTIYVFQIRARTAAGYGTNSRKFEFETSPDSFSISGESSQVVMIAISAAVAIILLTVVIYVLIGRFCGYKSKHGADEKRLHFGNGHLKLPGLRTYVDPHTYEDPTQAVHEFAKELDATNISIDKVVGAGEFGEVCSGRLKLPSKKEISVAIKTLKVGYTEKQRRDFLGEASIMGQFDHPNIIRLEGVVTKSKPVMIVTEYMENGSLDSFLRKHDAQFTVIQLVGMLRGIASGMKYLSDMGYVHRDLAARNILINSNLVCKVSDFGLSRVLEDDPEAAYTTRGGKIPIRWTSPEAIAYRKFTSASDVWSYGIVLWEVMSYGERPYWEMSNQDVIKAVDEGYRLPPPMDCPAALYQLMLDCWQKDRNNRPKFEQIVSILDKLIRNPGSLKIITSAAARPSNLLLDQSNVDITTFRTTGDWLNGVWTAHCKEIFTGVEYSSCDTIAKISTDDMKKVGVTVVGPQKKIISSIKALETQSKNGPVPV

[2] = molecular target: Ephrin type-A receptor 4 (Homo sapiens) (UniProt P54764); conditions: at 1 µM
[3] = molecular target: Ephrin type-A receptor 4 (Homo sapiens) (UniProt P54764); conditions: at 10 µM
[4] = molecular target: Ephrin type-A receptor 5 (Homo sapiens) (UniProt P54756); conditions: at 1 µM
[5] = molecular target: Ephrin type-A receptor 5 (Homo sapiens) (UniProt P54756); conditions: at 10 µM
[6] = molecular target: Ephrin type-A receptor 7 (Homo sapiens) (UniProt Q15375); conditions: at 1 µM
[7] = molecular target: Ephrin type-A receptor 7 (Homo sapiens) (UniProt Q15375); conditions: at 10 µM
[8] = molecular target: T2, Ephrin type-A receptor 8 (Homo sapiens) (UniProt P29322); conditions: at 1 µM
T2 sequence (whole entry): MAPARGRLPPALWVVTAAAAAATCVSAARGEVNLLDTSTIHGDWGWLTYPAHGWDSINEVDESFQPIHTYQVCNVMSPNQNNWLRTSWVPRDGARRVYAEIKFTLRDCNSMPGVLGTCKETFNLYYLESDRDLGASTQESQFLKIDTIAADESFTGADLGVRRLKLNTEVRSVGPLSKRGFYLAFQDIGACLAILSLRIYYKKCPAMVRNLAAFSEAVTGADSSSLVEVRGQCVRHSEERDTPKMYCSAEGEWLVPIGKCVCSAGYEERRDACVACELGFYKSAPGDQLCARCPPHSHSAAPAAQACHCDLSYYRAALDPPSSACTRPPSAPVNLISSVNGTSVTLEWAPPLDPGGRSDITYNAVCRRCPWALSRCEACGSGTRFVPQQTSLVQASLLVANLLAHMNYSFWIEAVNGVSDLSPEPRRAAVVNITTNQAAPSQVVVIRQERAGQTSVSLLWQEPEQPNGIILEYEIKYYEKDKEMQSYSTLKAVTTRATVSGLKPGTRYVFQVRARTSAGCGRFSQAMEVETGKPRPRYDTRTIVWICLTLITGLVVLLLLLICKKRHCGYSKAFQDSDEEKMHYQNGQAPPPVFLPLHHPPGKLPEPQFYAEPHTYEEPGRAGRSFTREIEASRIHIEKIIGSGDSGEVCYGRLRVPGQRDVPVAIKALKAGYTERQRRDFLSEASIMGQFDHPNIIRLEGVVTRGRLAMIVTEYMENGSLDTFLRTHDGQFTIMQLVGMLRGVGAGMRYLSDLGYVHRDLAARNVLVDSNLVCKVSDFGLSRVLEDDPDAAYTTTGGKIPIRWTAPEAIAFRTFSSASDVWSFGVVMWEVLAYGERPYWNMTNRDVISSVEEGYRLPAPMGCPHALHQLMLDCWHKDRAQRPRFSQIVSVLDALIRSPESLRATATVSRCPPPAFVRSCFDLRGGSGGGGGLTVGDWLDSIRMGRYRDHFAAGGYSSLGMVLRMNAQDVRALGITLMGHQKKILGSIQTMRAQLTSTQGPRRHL

[9] = molecular target: T3, Ephrin type-B receptor 1 (Homo sapiens) (UniProt P54762); conditions: at 1 µM
T3 sequence (whole entry): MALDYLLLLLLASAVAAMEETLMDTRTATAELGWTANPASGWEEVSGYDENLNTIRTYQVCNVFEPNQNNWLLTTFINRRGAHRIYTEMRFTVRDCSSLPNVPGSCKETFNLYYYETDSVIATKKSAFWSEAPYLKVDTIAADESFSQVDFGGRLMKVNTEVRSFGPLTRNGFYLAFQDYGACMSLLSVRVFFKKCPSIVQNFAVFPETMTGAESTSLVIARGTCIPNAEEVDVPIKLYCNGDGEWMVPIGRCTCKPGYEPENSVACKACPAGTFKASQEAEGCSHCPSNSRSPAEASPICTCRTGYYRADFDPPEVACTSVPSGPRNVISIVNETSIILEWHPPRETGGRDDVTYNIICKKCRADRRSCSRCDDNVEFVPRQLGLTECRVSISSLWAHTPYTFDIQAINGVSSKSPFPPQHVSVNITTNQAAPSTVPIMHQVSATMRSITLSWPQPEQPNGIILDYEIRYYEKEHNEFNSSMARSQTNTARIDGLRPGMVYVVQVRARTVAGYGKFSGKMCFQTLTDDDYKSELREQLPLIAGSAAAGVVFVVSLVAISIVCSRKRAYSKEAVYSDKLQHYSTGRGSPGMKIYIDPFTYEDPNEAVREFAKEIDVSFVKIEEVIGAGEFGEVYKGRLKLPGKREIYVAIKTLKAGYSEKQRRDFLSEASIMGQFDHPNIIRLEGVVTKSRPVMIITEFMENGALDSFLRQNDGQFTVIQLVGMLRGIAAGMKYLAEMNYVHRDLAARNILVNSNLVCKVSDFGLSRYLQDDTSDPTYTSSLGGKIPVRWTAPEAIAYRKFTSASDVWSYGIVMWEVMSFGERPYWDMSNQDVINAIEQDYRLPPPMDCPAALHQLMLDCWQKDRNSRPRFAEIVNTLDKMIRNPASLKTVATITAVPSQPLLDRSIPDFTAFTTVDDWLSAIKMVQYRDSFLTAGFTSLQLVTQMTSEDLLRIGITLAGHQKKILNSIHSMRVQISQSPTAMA

Ephrin type-A receptor 7 (Homo sapiens), sequence (Q15375 28-998 limits assumed): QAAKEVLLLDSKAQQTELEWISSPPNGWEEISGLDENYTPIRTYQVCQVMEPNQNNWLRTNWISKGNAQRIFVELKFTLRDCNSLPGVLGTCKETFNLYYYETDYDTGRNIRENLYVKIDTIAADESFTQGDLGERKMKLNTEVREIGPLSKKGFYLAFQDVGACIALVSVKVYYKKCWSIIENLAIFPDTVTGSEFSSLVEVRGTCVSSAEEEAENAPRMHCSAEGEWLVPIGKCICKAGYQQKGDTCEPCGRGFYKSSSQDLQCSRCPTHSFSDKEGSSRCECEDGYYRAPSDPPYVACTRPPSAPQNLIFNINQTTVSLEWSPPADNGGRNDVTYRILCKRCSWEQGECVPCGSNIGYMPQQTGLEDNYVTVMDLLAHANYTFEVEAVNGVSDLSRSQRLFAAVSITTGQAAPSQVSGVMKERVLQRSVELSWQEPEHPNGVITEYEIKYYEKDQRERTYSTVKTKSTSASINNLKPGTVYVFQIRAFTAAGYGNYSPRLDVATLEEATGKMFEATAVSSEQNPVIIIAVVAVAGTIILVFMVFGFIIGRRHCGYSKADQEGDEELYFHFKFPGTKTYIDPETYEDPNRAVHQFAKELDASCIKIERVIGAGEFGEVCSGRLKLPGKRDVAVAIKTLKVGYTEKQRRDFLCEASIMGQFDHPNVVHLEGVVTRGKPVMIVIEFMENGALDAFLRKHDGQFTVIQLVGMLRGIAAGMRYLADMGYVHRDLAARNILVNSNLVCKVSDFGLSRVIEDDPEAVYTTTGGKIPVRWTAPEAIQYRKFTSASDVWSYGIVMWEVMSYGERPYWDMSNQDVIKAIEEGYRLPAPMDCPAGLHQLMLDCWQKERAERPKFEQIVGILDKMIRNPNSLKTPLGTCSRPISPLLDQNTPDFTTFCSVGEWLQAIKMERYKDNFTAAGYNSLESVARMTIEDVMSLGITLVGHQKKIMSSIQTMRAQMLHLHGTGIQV
Ephrin type-A receptor 4 (Homo sapiens), sequence (P54764 whole entry): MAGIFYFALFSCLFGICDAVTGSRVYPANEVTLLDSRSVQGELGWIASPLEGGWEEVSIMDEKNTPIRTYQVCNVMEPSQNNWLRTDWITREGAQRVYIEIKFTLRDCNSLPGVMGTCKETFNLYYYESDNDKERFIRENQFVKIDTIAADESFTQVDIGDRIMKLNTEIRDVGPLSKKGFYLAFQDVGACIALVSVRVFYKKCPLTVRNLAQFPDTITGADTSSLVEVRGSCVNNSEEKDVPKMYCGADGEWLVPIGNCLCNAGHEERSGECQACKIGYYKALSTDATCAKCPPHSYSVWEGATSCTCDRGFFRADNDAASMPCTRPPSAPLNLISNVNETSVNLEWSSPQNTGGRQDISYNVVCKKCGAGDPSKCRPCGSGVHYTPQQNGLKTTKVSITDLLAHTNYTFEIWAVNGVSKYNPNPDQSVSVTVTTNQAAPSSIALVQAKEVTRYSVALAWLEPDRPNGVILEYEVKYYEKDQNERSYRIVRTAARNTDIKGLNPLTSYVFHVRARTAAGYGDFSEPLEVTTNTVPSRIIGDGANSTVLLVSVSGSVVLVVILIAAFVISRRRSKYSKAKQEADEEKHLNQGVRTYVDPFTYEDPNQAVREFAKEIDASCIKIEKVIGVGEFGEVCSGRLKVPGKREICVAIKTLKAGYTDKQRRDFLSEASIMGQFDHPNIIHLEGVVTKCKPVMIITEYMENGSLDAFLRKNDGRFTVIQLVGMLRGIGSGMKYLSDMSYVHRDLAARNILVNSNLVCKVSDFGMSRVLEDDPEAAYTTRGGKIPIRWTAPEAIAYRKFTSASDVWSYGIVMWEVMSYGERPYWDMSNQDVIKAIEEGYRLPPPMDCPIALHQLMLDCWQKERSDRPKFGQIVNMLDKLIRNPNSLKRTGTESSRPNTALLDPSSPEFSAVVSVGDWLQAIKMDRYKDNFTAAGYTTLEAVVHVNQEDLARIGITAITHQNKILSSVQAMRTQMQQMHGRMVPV
Ephrin type-A receptor 5 (Homo sapiens), sequence (P54756 whole entry): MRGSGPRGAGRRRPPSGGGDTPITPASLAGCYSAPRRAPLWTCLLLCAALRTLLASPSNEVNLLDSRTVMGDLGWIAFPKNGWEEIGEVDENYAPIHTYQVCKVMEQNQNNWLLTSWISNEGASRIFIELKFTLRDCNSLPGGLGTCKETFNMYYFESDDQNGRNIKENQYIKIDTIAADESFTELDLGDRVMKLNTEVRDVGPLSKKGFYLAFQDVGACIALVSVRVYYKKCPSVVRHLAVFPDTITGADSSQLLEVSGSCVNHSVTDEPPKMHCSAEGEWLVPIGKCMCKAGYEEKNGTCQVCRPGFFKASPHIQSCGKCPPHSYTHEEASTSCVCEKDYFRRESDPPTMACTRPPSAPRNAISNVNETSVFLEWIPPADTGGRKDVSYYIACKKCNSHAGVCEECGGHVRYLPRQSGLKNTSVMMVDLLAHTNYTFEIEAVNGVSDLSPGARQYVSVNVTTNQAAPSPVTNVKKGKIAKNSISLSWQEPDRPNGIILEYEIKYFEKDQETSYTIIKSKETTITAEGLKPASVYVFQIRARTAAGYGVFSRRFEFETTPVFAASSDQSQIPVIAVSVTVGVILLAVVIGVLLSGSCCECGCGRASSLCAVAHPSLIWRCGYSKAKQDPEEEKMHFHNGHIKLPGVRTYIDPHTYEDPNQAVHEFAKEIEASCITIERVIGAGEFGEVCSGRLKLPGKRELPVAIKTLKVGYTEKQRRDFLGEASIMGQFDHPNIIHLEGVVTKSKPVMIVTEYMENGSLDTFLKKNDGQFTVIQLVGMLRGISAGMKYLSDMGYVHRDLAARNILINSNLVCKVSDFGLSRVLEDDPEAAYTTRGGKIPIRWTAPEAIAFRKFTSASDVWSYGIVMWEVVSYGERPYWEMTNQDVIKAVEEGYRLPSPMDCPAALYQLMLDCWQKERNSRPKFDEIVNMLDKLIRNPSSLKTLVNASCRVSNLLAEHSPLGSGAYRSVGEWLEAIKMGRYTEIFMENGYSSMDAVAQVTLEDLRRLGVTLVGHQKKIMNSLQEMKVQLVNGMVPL

## CC[n+]1c(/C=C/N(C)c2ccccc2)n(-c2ccccc2)c2ccc(-c3nc4ccccc4s3)cc21
[1]
  residual activity: 92%
[2]
  residual activity: 106%
[3]
  residual activity: 85%
[4]
  residual activity: 120%
[5]
  residual activity: 110%
[6]
  residual activity: 108%
[7]
  residual activity: 96%
[8]
  residual activity: 114%
[9]
  residual activity: 103%
